# Experimental data published in PubChem BioAssay (NCI).
# This is part of a sample that, as a whole, favours compounds with a hit. Of some 83,000 tested, about 20% had one in any assay.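 Step 1: grow cells in 96-well plates. Step 2: add test compound at a single concentration. Step 3: incubate 48 h. Step 4: record percent growth.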 Values without a mark were called inactive. The source made the active and inactive calls. The calls were made as follows: active = growth percent below 10; inactive = the rest.
# Test system: HCT-15 colon
# Assay: NCI-60 one-dose screen, 48 h (100 = growth as untreated, 0 = no growth, -100 = all killed)
# Conditions: 10 µM unless noted
row,Structure (SMILES),growth
1,COC(=O)[C@]12CC[C@@H](C)[C@H](C)[C@@H]1C1=CC(=O)[C@@H]3[C@@]4(C)C[C@@H](OC(C)=O)[C@H](OC(C)=O)[C@@](C)(COC(C)=O)[C@@H]4C(=O)C[C@@]3(C)[C@]1(C)CC2,38.5%
2,COc1ccc(/C(=C\c2ccc3c(c2)OCO3)C(=O)Nc2nc3ccccc3s2)cc1OC,90.1%
3,O=C1c2cccc3cccc(c23)C(=O)N1CC#Cc1ccc2c3c(cccc13)C(=O)N(CCO)C2=O,82.1%
4,CCCCC/C(=C\c1ccccc1)C1OC(C)C(C)O1 (configuration not stated),109%
5,COc1ccc2c(c1)c(-c1nc(-c3c[nH]c4ncccc34)cs1)cn2CCNC(=O)OC(C)(C)C,54.6%
6,COc1ccc(C2c3ccccc3NC(=O)N2C2CCN(C)CC2)c(OC)c1 (configuration not stated),95.6%
7,COc1cccc(-c2nn(-c3ccccc3)cc2-c2ccnc(NCCCNS(=O)(=O)c3ccc(Cl)cc3)c2)c1,34.4%
8,CC(CNc1nc(Nc2ccc(Cl)c(Cl)c2)nc(C(Cl)(Cl)Cl)n1)N(C)C (configuration not stated),-27.7% (active)
9,COc1ccc2c(c1)c1nc3cc(C)c(C)cc3nc1n2CCN(C)C,-80.3% (active)
10,Oc1cc(/C=C/c2nc(N3CCOCC3)c3cc(Cl)c(Cl)cc3n2)cc(O)c1O,98.9%
11,COC(=O)CCCCCn1c2ccccc2c2c3c(c4c5ccccc5[nH]c4c21)C(=O)N(O)C3=O,44.1%
12,NCCn1cc(-c2nc(-c3c[nH]c4ncccc34)cs2)c2ccccc21,88.6%
